{"source": "PubChem BioAssay AID540276", "about": "(National Center for Advancing Translational Sciences (NCATS), 2011)", "note": "Hit rate of the full screen: of about 300,000 compounds, about 5,400 (1.8%) were called active. Another 28% or so got no clear call; they are omitted. Calls come from the whole dose curve; tested in HEK293 cells. What follows is part of a selection rich in actives, with near analogues and random picks from the rest. Non-standard residues stand in square brackets, D forms with d. Residues, ends and D or L forms follow the SMILES beside them. ξ: configuration not given here. Ac5c = NC1(C(=O)O)CCCC1; ξS = NC(CO)C(=O)O", "data": [{"assay": "qHTS for inhibitors of binding or entry into cells for Marburg Virus; note: potency is the fitted concentration of half-maximal effect; for activity change, negative = inhibition: % is set by controls: 0 for no effect and ±100 for the full control effect", "conditions": "Marburg virus pseudotyped entry inhibition, cell reporter; series mostly up to 37.8 µM; activity change, negative = inhibition: at the top concentration", "values": [{"compound": "COc1ccc(Cl)cc1NC(=O)CN1CCN(C(=O)N2CCOCC2)CC1", "activity change, negative = inhibition": "24.5% (inactive)"}, {"compound": "CC(C)c1ccc(Cn2c(COc3ccccc3)nc3ccccc32)cc1", "activity change, negative = inhibition": "-19.3% [at 46.1 µM] (inactive)"}, {"compound": "Cc1c(NC(=O)Nc2cccc([N+](=O)[O-])c2)c(=O)n(-c2ccccc2)n1C", "activity change, negative = inhibition": "12.1% [at 46.1 µM] (inactive)"}, {"compound": "Cc1ccc2nc(SCC(=O)NC3CCCC3)[nH]c2c1", "activity change, negative = inhibition": "24.9% [at 46.1 µM] (inactive)"}, {"compound": "O=[N+]([O-])c1ccccc1/C=C/CN1CCCC(CO)C1", "note": "(configuration not stated)", "activity change, negative = inhibition": "15.6% (inactive)"}, {"compound": "Cc1nc(N)nc(Cl)c1CCC1OCCO1", "activity change, negative = inhibition": "0.143% [at 46.1 µM] (inactive)"}, {"compound": "Cc1cc(Nc2ccccc2)nc(N)n1", "activity change, negative = inhibition": "3% (inactive)"}, {"compound": "COc1cc(NC(=O)CSc2ccc(-c3cccnc3)nn2)cc(OC)c1", "activity change, negative = inhibition": "-7.05% (inactive)"}, {"compound": "Cc1ccc(S(=O)(=O)C2(S(=O)(=O)c3ccc(C)cc3)CCCC2)cc1", "Potency": "3.98 µM (active)"}, {"compound": "CN1c2ccc(C=O)c3c(C=O)ccc(c23)N(C)C1(C)C", "Potency": "10 µM (active)"}, {"compound": "CCOc1ccc(S(=O)(=O)Nc2ccc(S(=O)(=O)Nc3cc(OC)ccc3OC)cc2)cc1", "activity change, negative = inhibition": "-15.2% (inactive)"}, {"compound": "COc1cc(OC)cc(-c2c(-c3cccs3)c3cc(-c4ccc(OC)cc4F)ccc3n2C)c1", "activity change, negative = inhibition": "-2.74% (inactive)"}, {"compound": "CCOC(=O)C1(Cc2ccccc2C)CCCN(C(=O)CCc2c(C)noc2C)C1", "note": "(configuration not stated)", "activity change, negative = inhibition": "-26.5% [at 46.1 µM] (inactive)"}, {"compound": "C=CCn1c(=O)n(C)c2c(=O)n(C)c(=O)n(C)c21", "activity change, negative = inhibition": "5.71% [at 46.1 µM] (inactive)"}, {"compound": "COc1ccc(C(C(=O)NCC2CCCO2)N(C(=O)Cn2nnc3ccccc32)c2ccc(NC(C)=O)cc2)cc1OC", "note": "(configuration not stated)", "activity change, negative = inhibition": "-1.63% [at 46.1 µM] (inactive)"}, {"compound": "CCOc1ccc(-n2c(O)c(/C=N/Nc3nnc(C)c(=O)[nH]3)c3ccccc3c2=O)cc1", "activity change, negative = inhibition": "-12.6% [at 46.1 µM] (inactive)"}, {"compound": "COc1ccc(OC)c(NC(=O)c2sc3nc(C)cc(C)c3c2N)c1", "activity change, negative = inhibition": "2.05% [at 46.1 µM] (inactive)"}, {"compound": "CN1C(CC(=O)Nc2ccc(Br)cc2)c2ccccc2CC1(C)C", "note": "(configuration not stated)", "Potency": "11.2 µM (active)"}, {"compound": "Cc1ccc(C)c(NC(=O)C(c2ccccc2)N2CCN(CC(=O)NC3CC3)CC2)c1", "note": "(configuration not stated)", "activity change, negative = inhibition": "23.5% (inactive)"}, {"compound": "Cc1cccnc1CC(C)NC(=O)c1cc(COc2cncc(Cl)c2)on1", "note": "(configuration not stated)", "activity change, negative = inhibition": "-5.56% [at 46.1 µM] (inactive)"}, {"compound": "CC(C)c1ccc(/C=C/C(=O)NCCCN2CCOCC2)cc1", "activity change, negative = inhibition": "-28.2% (inactive)"}, {"compound": "COc1ccc(CCNC(=O)CCc2ccccc2O)cc1OC", "activity change, negative = inhibition": "-7.5% [at 46.1 µM] (inactive)"}, {"compound": "O=C(CSC(=S)N1CCOCC1)c1cc(Br)cc(Br)c1O", "activity change, negative = inhibition": "11.4% [at 46.1 µM] (inactive)"}, {"compound": "CC1(C)C(=O)CCC2(C)C1=CCC1C2C(=O)CC2(C)C1CCC2(O)C(=O)CO", "note": "(configuration not stated)", "activity change, negative = inhibition": "-26.4% (inactive)"}, {"compound": "Cc1cccc2cc(CN(Cc3nnnn3Cc3ccccc3)C3CCCC3)c(=O)[nH]c12", "Potency": "16.4 µM (active)"}, {"compound": "COc1ccc(NC(=O)CN2C(=O)C(c3ccccc3)=NC23CCCCCC3)cc1OC", "activity change, negative = inhibition": "-21.6% (inactive)"}, {"compound": "COCCCNC(=O)[C@@H](C#N)c1nc2ccccc2nc1N1CCN(Cc2ccccc2)CC1", "activity change, negative = inhibition": "3.25% (inactive)"}, {"compound": "CCOC(=O)N/N=C1\\C[C@@H](O)[C@@H](O)[C@@H]2[C@@H]3C(=O)N(C4CCCCC4)C(=O)[C@@H]3CC[C@@H]12", "activity change, negative = inhibition": "19.7% [at 14.2 µM] (inactive)"}, {"compound": "CCOC(=O)C(CO)NC(=O)C1(NC(C)=O)CCCC1", "note": "(configuration not stated) (Ac-[Ac5c]-[ξS]-OEt)", "activity change, negative = inhibition": "6.4% [at 46.1 µM] (inactive)"}, {"compound": "O=C(COC(=O)c1ccc(F)cc1)Nc1nc2ccc([N+](=O)[O-])cc2s1", "activity change, negative = inhibition": "0.764% (inactive)"}, {"compound": "COc1ccc2nc(/N=C(\\N)NC(=O)Nc3ccccc3)nc(C)c2c1", "activity change, negative = inhibition": "-30.2% (inactive)"}, {"compound": "NC(=O)c1cc2ccccc2o/c1=N/NC(=O)c1cccc(F)c1", "activity change, negative = inhibition": "-5.08% [at 46.1 µM] (inactive)"}, {"compound": "c1ccc(-c2ccccc2OCCN2CCCCC2)cc1", "Potency": "14.6 µM (active)"}, {"compound": "Cc1ccc(C(=O)Nc2ccc3c(c2)OCCO3)cc1S(=O)(=O)N1CCOCC1", "activity change, negative = inhibition": "6.93% (inactive)"}, {"compound": "COc1c(O)ccc2c1-c1c3c(cc4c1C(C2)N(C)CC4)OCO3", "note": "(configuration not stated)", "activity change, negative = inhibition": "3.76% (inactive)"}, {"compound": "CCCCOc1ccc(CSC(=N)N)cc1[N+](=O)[O-]", "Potency": "14.1 µM (active)"}, {"compound": "O=C(O)[C@@H]1CCCN1c1ncnc2sc3c(c12)CCC3", "activity change, negative = inhibition": "-4.19% (inactive)"}, {"compound": "O=C(Cn1cnc2ccccc2c1=O)NNC(=O)c1ccccc1F", "activity change, negative = inhibition": "11.2% (inactive)"}, {"compound": "CN(C)c1ccc(CNC2C3CC4CC(C3)CC2C4)cc1", "note": "(configuration not stated)", "Potency": "14.6 µM (active)"}, {"compound": "COC1=CC(=O)OC(C)(c2ccccc2)C1", "note": "(configuration not stated)", "activity change, negative = inhibition": "2.7% [at 46.1 µM] (inactive)"}, {"compound": "NC(=O)C1(N2CCCC2)CCN(Cc2ccccc2)CC1", "activity change, negative = inhibition": "-9.61% (inactive)"}, {"compound": "O=C(O)c1ccc(Cn2c(=S)[nH]c3cc(Cl)ccc3c2=O)cc1", "activity change, negative = inhibition": "-16.6% [at 46.1 µM] (inactive)"}, {"compound": "O=C(NCCc1ccccc1)c1c[nH]c2ccc(F)cc2c1=O", "activity change, negative = inhibition": "12.5% [at 46.1 µM] (inactive)"}, {"compound": "CC(=O)c1ccc(NC(=O)C(C)OC(=O)c2ccc(NS(=O)(=O)c3ccc4[nH]c(=O)[nH]c4c3)cc2)cc1", "note": "(configuration not stated)", "activity change, negative = inhibition": "6.38% (inactive)"}, {"compound": "O=c1c2ccccc2ncn1CCc1ccncc1", "activity change, negative = inhibition": "9.16% (inactive)"}, {"compound": "Cc1nn(Cc2ccccc2)c(C)c1NS(=O)(=O)c1ccccc1", "activity change, negative = inhibition": "-5.29% (inactive)"}, {"compound": "Cc1ccc(Nc2nc(-c3ccc(O)cc3O)cs2)nc1", "Potency": "4.47 µM (active)"}, {"compound": "CC(=O)OCC(=O)C1(O)CCC2C3CC(C)C4=CC(=O)CCC4(C)C3C(O)CC21C", "note": "(configuration not stated)", "activity change, negative = inhibition": "-12.6% [at 46.1 µM] (inactive)"}, {"compound": "CCOc1cccc(NC(=O)Cn2nc(-c3ccc4c(c3)OCCO4)ccc2=O)c1", "activity change, negative = inhibition": "9.43% (inactive)"}, {"compound": "CCSc1nsc(NC(=O)Nc2cccc(C(C)=O)c2)n1", "Potency": "10 µM (active)"}, {"compound": "N/C(=N\\OC(=O)Nc1ccc(Cl)c(Cl)c1)c1ncc(C(F)(F)F)cc1Cl", "activity change, negative = inhibition": "-4% (inactive)"}, {"compound": "COc1ccc(CC(=O)Nc2nc(-c3ccc(F)c(F)c3)cs2)cc1OC", "Potency": "10 µM (active)"}]}]}
